# Records with an inconclusive call do not appear. The source made the active and inactive calls. No rule for the calls is given here.
# Experiment: HepG2 cell cytotoxicity, cytotoxicity control, set 5 (AID 588441)
# Settings: series mostly up to 50 µM; viability: at the top concentration
row,SMILES,viability
1,O=C(NCCc1ccc(Cl)cc1)c1ccc(CNc2c(N3CCOCC3)c(=O)c2=O)cc1,99.1% (inactive)
2,CC(C)OC(=O)CSc1ncnc2c1cnn2-c1ccccc1,98.7% (inactive)
3,CCOC(=O)CSc1ncnc2c1cnn2-c1ccc(C)cc1C,97.2% (inactive)
4,CCC(C)NC(=O)CSc1nc2ccccc2c(=O)[nH]1 (stereo not drawn),100% (inactive)
5,CC1CC(C)CN(C(=O)C2CCC(CNc3c(N4CCCCC4)c(=O)c3=O)CC2)C1 (stereo not drawn),109% [at 15 µM] (inactive)
6,COc1ccc(N2CCN(C(=O)c3ccc(CNc4c(N5CCOCC5)c(=O)c4=O)cc3)CC2)cc1,109% (inactive)
7,COC(=O)CSc1ncnc2c1cnn2-c1ccc(C)cc1C,99% (inactive)
8,CCOC(=O)CSc1ncnc2c1cnn2-c1ccccc1,95.6% (inactive)

# From PubChem BioAssay AID588441 (Southern Research Specialized Biocontainment Screening …, 2011)
